Screening results deposited in PubChem BioAssay by National Center for Advancing Translational Sciences (NCATS).
WRN helicase inh: blocks human WRN helicase. AID 651768. 360,000 tested, 0.46% active. Potency, µM (titrated, usually from 114 µM), without a hit: at the highest dose activity change, negative = inhibition, usual class: inhibitors. WRN helicase unwinding, fluorescent forked duplex, kinetic. Q14191; also: potency is read from the fitted curve at half-maximal effect; % is scaled to controls: 0 for no effect and ±100 for the full control effect; nearly all actives have a fitted effect of over 55% in size
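Enzyme (20 nM final) and test compound sit together 15 min at room temperature before substrate addition. Substrate is a single-forked duplex oligonucleotide (100 nM) labelled with fluorophore and quencher, with 2 mM ATP; helicase unwinding raises red fluorescence, read kinetically.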
Pol eta inh: DNA polymerase eta (human) inhibition; Q9Y253; recombinant Pol eta, fluorescent DNA replication assay; Potency, µM (top dose mostly 114 µM), for inactives: at the top dose activity change, negative = inhibition, hits mostly inhibitors; 390,000 tested, 1.2% active; AID 588591; also: potency is read from the fitted curve at half-maximal effect; % is scaled to controls: 0 for no effect and ±100 for the full control effect
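Fluorescent replication assay: 50 nM final substrate added after a 15 min room-temperature compound preincubation with 10 nM enzyme. Signal taken at 0 min and again at 10 min.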
POLI inh: blocks human DNA polymerase iota activity; Potency, µM (highest dose often 115 µM), for inactives: at the highest dose activity, negative = inhibition, usual class: inhibitors; Pol iota fluorescent replication assay, 10 min; Q9UNA4; 390,000 tested, 1% active; also: potency is read from the fitted curve at half-maximal effect
Target sequence (Q9UNA4 whole entry, looked up): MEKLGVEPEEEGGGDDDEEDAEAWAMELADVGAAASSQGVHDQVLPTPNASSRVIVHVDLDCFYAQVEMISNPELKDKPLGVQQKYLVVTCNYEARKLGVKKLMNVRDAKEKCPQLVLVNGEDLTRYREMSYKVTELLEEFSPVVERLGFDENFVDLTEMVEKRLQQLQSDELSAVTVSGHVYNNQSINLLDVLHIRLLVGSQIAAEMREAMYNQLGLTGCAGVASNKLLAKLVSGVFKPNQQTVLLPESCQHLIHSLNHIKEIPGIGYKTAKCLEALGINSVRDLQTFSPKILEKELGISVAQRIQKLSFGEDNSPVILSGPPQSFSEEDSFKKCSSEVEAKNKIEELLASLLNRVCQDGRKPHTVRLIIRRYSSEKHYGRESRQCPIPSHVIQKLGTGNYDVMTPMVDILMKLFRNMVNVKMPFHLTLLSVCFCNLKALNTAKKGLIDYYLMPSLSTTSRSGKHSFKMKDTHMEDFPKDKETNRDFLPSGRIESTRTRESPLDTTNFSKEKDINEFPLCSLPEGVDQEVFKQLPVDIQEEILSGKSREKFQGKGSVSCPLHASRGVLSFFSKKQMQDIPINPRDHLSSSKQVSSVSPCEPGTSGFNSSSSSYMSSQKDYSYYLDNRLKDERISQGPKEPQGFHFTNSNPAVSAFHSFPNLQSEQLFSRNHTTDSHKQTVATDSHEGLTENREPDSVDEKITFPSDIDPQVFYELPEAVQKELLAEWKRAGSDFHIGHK
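Fluorescent replication assay read twice, at 0 min and 10 min after adding 50 nM (final) substrate. Enzyme (10 nM) and compounds were first incubated 15 min at room temperature; enzyme-free buffer wells were negative controls.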
PI5P4Ka inh: blocks human PI5P4K alpha kinase activity; AID 652105; max response, %; PI5P4Kalpha enzyme, ADP-Glo luminescence, 60 min; hits give low values; 330,000 tested, 1.2% active; active = max response of -50% or lower; inconclusive = between -30% and -50%; inactive = -30% or higher; also: value at the top dose of about 77 µM; % is scaled to controls: 0 for no effect and ±100 for the full control effect
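ADP-Glo luminescence end-point read after a 60 min room-temperature kinase reaction of PI5P4Kalpha plus substrate, initiated with ATP at 5 microM final. Buffer: 0.038 M HEPES pH 7.4, EGTA, 0.1% CHAPS, 5% DMSO.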
Pol kappa inh: inhibitors of human DNA polymerase kappa; Q9UBT6; purified Pol kappa, fluorescent DNA synthesis assay, 10 min; Potency, µM (titrated, usually from 107 µM), inactives show at the top dose activity, negative = inhibition, actives largely listed as inhibitors; 400,000 tested, 0.53% active; AID 588579; also: potency is read from the fitted curve at half-maximal effect; % is scaled to controls: 0 for no effect and ±100 for the full control effect
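Here, compound and 10 nM enzyme are combined for 15 min at room temperature; adding 50 nM substrate (final) starts DNA synthesis, tracked by fluorescence at 0 and 10 min against buffer-only wells.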
POLB inh: blocks human DNA polymerase beta activity; P06746; Pol beta primer extension/strand displacement, fluorescence kinetic; Potency, µM (titrated, usually from 114 µM), inactives show at the highest dose activity change, negative = inhibition, actives largely listed as inhibitors; 340,000 tested, 1.3% active; AID 485314; also: potency is read from the fitted curve at half-maximal effect; % is scaled to controls: 0 for no effect and ±100 for the full control effect
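Pol beta (10 nM) was preincubated with compound for 15 min at room temperature. The reaction was then started with 50 nM substrate and read immediately and after a further 10 min at room temperature.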
* marks the source's active call; other numbers are inactive results; ? = inconclusive; nt = no result given; [ ] = another dose, or the depositor's remark. Compounds with a hit are over-represented: about 2.8% of the library has one in this group of screens. Unless noted, calls follow the shape of the dose curve; as a rule, active = well fitted curve in the direction sought with a large enough effect; inconclusive = small, poorly fitted or top-dose-only effect, or another doubt; inactive = no such curve, though single readings can be large; an effect the other way counts as inactive or inconclusive.

SMILES	WRN helicase inh	Pol eta inh	POLI inh	PI5P4Ka inh	Pol kappa inh	POLB inh
CCc1nnc(NS(=O)(=O)c2ccc(NS(=O)(=O)c3ccccc3[N+](=O)[O-])cc2)s1	-7%[57.1 µM]	6%	-3%	-19	-2%	-2%
O=C(N/N=C/c1cc(Br)c(O)c(Br)c1O)c1cccnc1	-17%	40µM*	7%	-59*	-1%	40µM*
COc1ccc(CCn2c(=S)[nH]c(=O)c3nccnc32)cc1OC	nt	nt	3%	nt	-21%	nt
CC(C)C(C(=O)O)N1C(=O)/C(=C/c2cccn2C)SC1=S (stereo unspecified)	-1%	-22%	138%	0	-6%	23%
CCN(c1ccc(OC)cc1)S(=O)(=O)c1nnc(NC(=O)COc2ccc(F)cc2)s1	-20%	?	?	?	?	-17%
N#C/C(=C\c1ccc(Sc2ccc(Cl)cc2)o1)c1nc2ccccc2[nH]1	-6%	?	?	-11	-8%	16µM*
Cc1cc(C(=O)Nc2ccc(S(=O)(=O)Nc3onc(C)c3C)cc2)c(C)o1	-24%[57.1 µM]	-16%	?	nt	?	7%
C#CCOCCOCCOCCNc1nc(N2CCN(C(=O)CCCCCCCCCCNC(=O)[C@@H](CCC(=O)O)n3cc(CCCCCN)nn3)CC2)nc(N2CCN(C(=O)CCCCCCCCCCNC(=O)[C@@H](CCC(=O)O)n3cc(CCCCCN)nn3)CC2)n1	1%	-1%	-16%	-19	17%	nt
COc1ccc(/C=N\NC(=O)c2cc(O)c(O)c(O)c2)cc1COc1ccc(C(=O)OCC(C)C)cc1	-6%[11.6 µM]	?	5%	-72*	8%	1.4µM*
Cc1ccc(C(=O)NCCn2cc(SCC(=O)Nc3cc(C)on3)c3ccccc32)cc1	-1%	-18%	-15%	2	10%	2%
O=C(N/N=C/c1coc2ccccc2c1=O)c1ccccc1	-24%	-9%	46%	?	6%	-1%
CN(C)c1cccc2c1c(NS(=O)(=O)c1cn(C)cn1)nn2C	0%[11.6 µM]	-24%	40µM*	-7	-10%	-2%
CN(C)C(=O)c1cccc(-c2cc(NC=O)c3ncc(-c4ccc(F)cc4)n3c2)c1	-17%[57.1 µM]	nt	nt	-30	nt	nt
O=C(NC1CCCCC1)C(c1ccccc1)n1c(=O)c(-c2ccco2)nc2ccccc21 (stereo unspecified)	-11%	nt	nt	-80*	nt	nt
Cc1cc(C(=O)Cn2ncc(Cl)c(Cl)c2=O)c(C)n1CC(F)(F)F	-24%	22µM*	?	-56*	-31%	-4%
Cn1nnc(NC(=S)NC(=O)/C=C/c2ccco2)n1	?	18µM*	?	-71*	?	?
CCN1/C(=C/c2ccc3cccc(C)c3[n+]2CC)Sc2ccccc21	?	-17%	?	nt	-10%	50µM*
O=C(Nc1ccccc1)c1cn(-c2ccccc2)nc1-c1ccccc1	nt	-13%	-11%	nt	-8%	0%
CCOC(=O)C1=C(C)N(CCCC(=O)O)C(=O)NC1c1ccc(OC)cc1 (stereo unspecified)	-4%	-4%	28%	-71*	8%	2%
CCCN(CCC)Cc1c(C(=O)N/N=C/c2c[nH]c3ccccc23)nnn1-c1nonc1N	-7%	-16%	1%	-63*	-19%	-15%
Cc1ccc2nc3sc(C(=O)Nc4c(C)[nH]c(=O)[nH]c4=O)c(N)c3cc2c1	-32%	?	4%	-28	-26%	50µM*
Cc1ccc(NC(=O)CSc2nnc3[nH]c(=O)cc(-c4ccccc4)n23)cc1Cl	nt	-7%	0%	nt	-3%[60.1 µM]	40µM*
Cc1ccc(-c2nn(CC(=O)NC3CCCCC3)c3c2cnc2ccc(F)cc23)cc1C	nt	-7%	-19%	nt	6%	1%
O=C1c2ccccc2C(=O)N1/N=C/c1ccc(O)c(O)c1O	8.9µM*	1.6µM*	?	-55*	1.4µM*	?
O=C(O)C1C2C=CC3(CN(C/C=C/c4ccccc4)C(=O)C13)O2 (stereo unspecified)	-7%	?	3%	-9	-14%	?
SMILES	WRN helicase inh	Pol eta inh	POLI inh	PI5P4Ka inh	Pol kappa inh	POLB inh
CC1=NN(c2ccc(Br)cc2)C(=O)/C1=C/c1ccc(-c2ccccc2C(=O)O)o1	-23%[11.6 µM]	79µM*	?	3	-10%	0%
CC1(NC(=O)/C=C/c2nc3ccccc3s2)CCS(=O)(=O)C1 (stereo unspecified)	4%[11.6 µM]	50µM*	40µM*	-56*	79µM*	nt
O=c1cc(-c2ccco2)oc2c1ccc1ccccc12	-28%	?	39%	-20	-9%	18µM*
COc1ccc2c(c1)c(=O)c(C(=O)c1ccc(F)cc1)cn2CC(=O)Nc1ccc(F)cc1	-6%	-8%	-11%	-8	-11%	-10%
COc1ccc(C2NC(c3ccc4c(c3)OCO4)=CC(c3ccccc3O)N2)cc1OC (stereo unspecified)	nt	nt	-18%	nt	3%	nt
CCOC(=O)c1ccc(NC(=O)C2CCCN(c3ncnc4onc(C)c34)C2)cc1 (stereo unspecified)	nt	-18%	15%	nt	1%	11%
COc1cc(/C=C/C(=O)OCC(=O)Nc2ccc(Cl)cn2)ccc1O	4%[11.6 µM]	56µM*	35µM*	-22	?	nt
COc1cc(/C=C2/C(=O)N(c3ccc(C)c(C)c3)N=C2C)cc([N+](=O)[O-])c1O	-12%	-15%	-12%	-11	13%	6%
Cc1cccc(C)c1NS(=O)(=O)c1ccc2c(c1)[C@H]1C=CC[C@H]1[C@@H](c1ccc(Cl)cc1)N2	nt	5%	-17%	nt	-12%	?
COc1ccc(OCC(=O)OCc2cc(=O)n3nc(C4CCCCC4)sc3n2)cc1	nt	-28%	?	nt	-27%	45µM*
O=C(Nc1ccc2nc(SCC(=O)N3CCCC3)sc2c1)c1ccccc1	nt	-6%	23%	nt	-10%	26%
CN(C)c1ccc(NC(=O)Cn2c(SCc3ccc(F)cc3)nc3cccnc32)cc1	nt	-14%	-5%	nt	-7%[60.1 µM]	18µM*
CC(C)c1ccc(-c2noc(SCC(=O)N3CCCCC3)n2)cc1	nt	-13%	4%	nt	-15%	?
COc1cc(NC(=O)COc2ccccc2Cl)ccc1NC(=O)c1cccs1	-5%	0%	50µM*	-2	-2%	7%
Cc1ccc(C)n1-c1nnc(N2CCCC(C(=O)NCc3cccc(Cl)c3)C2)s1 (stereo unspecified)	nt	nt	-13%	nt	-8%	10%
CC(C)(C)n1ncc2c(=O)n(Cc3cc(C(F)(F)F)ccc3Cl)cnc21	nt	nt	15%	nt	-8%	nt
CCCc1ccc(S(=O)(=O)N2CCC(c3nnc(-c4cccc(C)c4)o3)CC2)cc1	nt	-13%	20%	nt	-12%	2%
O=C(/C=C/c1ccco1)OCc1nnc(-c2ccccc2)o1	-18%	24%	79µM*	-26	-34%	22µM*
